Here are results for 93 compounds from PubChem BioAssay AID588591 (National Center for Advancing Translational Sciences (NCATS), 2011).

Screen size: about 390,000 compounds; about 4,700 (1.2%) were called active. A call without a number means that no potency is given here. Not shown: some 4% with an inconclusive outcome. The call rests on the fitted dose curve; in most records, active means well fitted inhibition curve with a large enough effect; inconclusive means small, poorly fitted or top-dose-only effect, or another doubt; inactive means no such curve, though single readings can be large or run the other way. The sample as a whole holds a higher share of actives than the screen did.
Potency means the concentration at half of the fitted maximal effect.

Chain of DNA polymerase eta (Homo sapiens) (Q9Y253 whole entry, looked up): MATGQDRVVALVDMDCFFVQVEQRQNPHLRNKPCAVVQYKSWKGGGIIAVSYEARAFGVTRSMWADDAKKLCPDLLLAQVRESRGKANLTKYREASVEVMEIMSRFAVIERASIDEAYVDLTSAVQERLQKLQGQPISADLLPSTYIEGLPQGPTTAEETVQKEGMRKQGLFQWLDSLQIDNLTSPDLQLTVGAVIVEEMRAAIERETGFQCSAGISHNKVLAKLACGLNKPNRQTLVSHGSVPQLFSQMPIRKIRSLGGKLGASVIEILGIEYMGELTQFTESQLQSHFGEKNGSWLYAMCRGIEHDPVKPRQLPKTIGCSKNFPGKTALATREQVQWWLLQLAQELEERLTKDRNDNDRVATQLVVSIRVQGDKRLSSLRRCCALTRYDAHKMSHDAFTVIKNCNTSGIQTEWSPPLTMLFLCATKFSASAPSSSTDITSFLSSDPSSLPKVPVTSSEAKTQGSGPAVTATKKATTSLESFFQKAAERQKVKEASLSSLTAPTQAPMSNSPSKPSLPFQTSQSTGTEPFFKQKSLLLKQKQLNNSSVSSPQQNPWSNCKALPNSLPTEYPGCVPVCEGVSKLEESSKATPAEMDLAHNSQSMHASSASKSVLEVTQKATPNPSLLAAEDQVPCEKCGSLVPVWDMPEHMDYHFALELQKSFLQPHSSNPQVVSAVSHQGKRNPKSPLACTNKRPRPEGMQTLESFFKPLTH

The target of this test is DNA polymerase eta (Homo sapiens) (UniProt Q9Y253). Kind of test: qHTS for Inhibitors of Polymerase Eta. To be noted: recombinant Pol eta, fluorescent DNA replication assay; series mostly up to 114 µM. The method, boiled down:
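Fluorescent replication assay: 50 nM final substrate added after a 15 min room-temperature compound preincubation with 10 nM enzyme. Signal taken at 0 min and again at 10 min.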
For `CCOC(=O)CSC1=Nc2ccccc2C2=NC(CCC(=O)NCc3ccc(F)cc3)C(=O)N12` (stereo not drawn), the Potency result was “inactive”.
Turning to `OC[C@H]1O[C@@H](n2cnc3c(N[C@H]4CC5CCC4C5)ncnc32)[C@H](O)[C@@H]1O` (stereo partly drawn), the Potency result was “inactive”.
With `O=C(Cc1ccc(S(=O)(=O)N2CCCC2)s1)NC1CCCCCC1`, the Potency is 14.1 µM (active).
As for `COc1ccc2cc(-c3nc(Cl)c4c5c(sc4n3)CC(C)CC5)c(=O)oc2c1` (stereo not drawn), the Potency result was “inactive”.
Consider `CN(C(=O)CSc1nc2ccccc2n1Cc1ccccc1C#N)c1ccccc1`, for which the Potency entry was “inactive”.
Next, `COc1ccc(S(=O)(=O)Nc2cc3c(C(=O)OC(C)C)c(C)oc3c3ccccc23)cc1`: “inactive”.
Consider `NC1=NC(c2cc(F)cc(F)c2)n2c(nc3ccccc32)N1` (stereo not drawn), for which the Potency result was “inactive”.
As for `CN(Cc1ccccc1)S(=O)(=O)c1ccc(F)c(C(=O)Nc2cccc(Cl)c2Cl)c1`, the Potency result is “inactive”.
As to `CN1CCOC1c1ccc(C2OCCN2C)cc1` (stereo not drawn), the Potency was 20 µM (active).
In the case of `Cc1nnc(SCC(=O)NCc2cccs2)[nH]c1=O`, the Potency result was “inactive”.
Turning to `COC(=O)c1cnn2c(C(F)(F)F)cc(-c3ccco3)nc12`, the Potency was 20 µM (active).
Regarding `COCCn1c(CCC(=O)Nc2cc(C)ccc2C)nc2cccnc21`, the Potency entry was “inactive”.
As for `COc1ccc(CNC(=O)CCC(=O)Nc2nnc(C(C)C)s2)cc1`, the Potency entry is “inactive”.
As to `O=C(COC(=O)c1ccc(F)cc1F)Nc1ncccn1`, the Potency is 22.4 µM (active).
Next, `CCOC(=O)N1CCc2c(sc3c2c(=O)n(Cc2ccccc2)c(=O)n3CC(=O)Nc2cccc(C)c2)C1`: “inactive”; `CCC1(C)CC(=O)NC1=O` (stereo not drawn): “inactive”.
Turning to `COc1cc(NC(=O)COC(=O)c2ccc([N+](=O)[O-])s2)cc(OC)c1OC`, the Potency is 50.1 µM (active).
Turning to `CC(=O)Nc1c(C)nn(-c2ccccc2)c1N1CCC(C(=O)Nc2cc(Cl)ccc2C)CC1`, the Potency entry was “inactive”.
Regarding `COc1ccccc1OCCCn1c(-c2ccc(Cl)cc2)nc2ccccc2c1=O`, the Potency result is “inactive”.
Take `CCOc1ccc(-n2nc3ccc(NC(=O)c4ccc(OC)c(Cl)c4)cc3n2)cc1`: the Potency entry is “inactive”.
Take `O=C(CSc1ccc(/C=N/NC(=O)c2cccc(F)c2)o1)Nc1ccccc1`: the Potency entry was “inactive”.
`O=S(=O)(NCCc1nnc2ccc(SCc3ccc(Cl)cc3Cl)nn12)c1ccccc1`: the Potency entry is “inactive”.
Next, `C#Cc1ccc([C@@H]2C=C(C(=O)O)O[C@H](OCCCCO)C2)cc1`: 20 µM (active); `COc1ccc(OC)c(NC(=O)C2CCN(S(=O)(=O)c3ccc(C)cc3)CC2)c1`: “inactive”; `COc1ccc(-c2nn(CC(=O)Nc3ccccc3F)c3c2cnc2ccc(F)cc23)cc1`: “inactive”.
For the compound `COc1ccc(Br)cc1/C=N/Nc1ccc(S(=O)(=O)Nc2ccccc2C(=O)O)cc1[N+](=O)[O-]`, the Potency was 15.8 µM (active).
With `CCN(CC)c1ccc(NC(=O)CN2CCN(CC(=O)Nc3ccc(Cl)cc3)CC2)cc1`, the Potency result is “inactive”.
Regarding `O=C1/C(=C/c2cccs2)SC(=S)N1C1CCS(=O)(=O)C1` (stereo not drawn), the Potency entry was “inactive”.
Next, `CCOC(=O)c1ccc(-c2ccc(/C=C(\C#N)C(=O)Nc3ccc(C)cc3)o2)cc1`: “inactive”; `O=C(O)c1c(CNCc2cccc(F)c2)c2ccccc2n1Cc1ccccc1`: “inactive”.
With `COc1ccccc1CNc1nccn(-c2ccc(F)cc2)c1=O`, the Potency entry is “inactive”.
Regarding `Cc1cc(NC(=O)CSc2ncc(C(=O)Nc3ccc(Cl)cc3)c(=O)n2C)no1`, the Potency result is “inactive”.
For the compound `COc1cc(/C=C2/C(=O)NN(c3cccc(Cl)c3)C2=O)cc(Br)c1O`, the Potency is 89.1 µM (active).
For the compound `Cc1ccc(N(Cc2ccccc2O)C(=O)c2ccccc2F)cc1`, the Potency entry was “inactive”.
As to `O=C(CSc1oc(-c2ccco2)nc1S(=O)(=O)c1ccc(Cl)cc1)c1ccccc1`, the Potency result was “inactive”.
For the compound `Cc1cc(F)ccc1NC1(c2ccccc2)C(=O)c2ccccc2C1=O`, the Potency entry was “inactive”.
Next, `Fc1ccc(Nc2nc(SCc3ccccc3Cl)nc3ccccc23)cc1`: “inactive”.
For the compound `CCOc1ccc2nc(N3CCCC(C(=O)Nc4cc(C)ccc4C)C3)sc2c1` (stereo not drawn), the Potency entry was “inactive”.
For the compound `CCOC(=O)c1cc2c(=O)n3ccccc3nc2n(CC2CCCO2)c1=NC(=O)c1ccccc1F` (stereo not drawn), the Potency entry was “inactive”.
Next, `COc1cc(NC(=O)c2cc(C3CC3)nc3c2c(C)nn3-c2ccccc2)cc(OC)c1`: “inactive”; `CN1c2ccc(Cl)cc2-c2nc(SCC(=O)Nc3cc(F)ccc3F)ncc2S1(=O)=O`: “inactive”; `CCOc1ccc(CNC(=O)c2cc(-c3ccc(Cl)s3)nc3ccccc23)cc1`: “inactive”.
Take `Cc1ccc(NC(=O)c2ccc3[nH]c(C)cc(=O)c3c2)c(C)c1`: the Potency result is “inactive”.
For `NC(=O)C1CCN(C(=O)c2cccc(NC(=O)c3nsc4ccccc34)c2)CC1`, the Potency entry was “inactive”.
As to `CCCCN(C)c1nnc(NC(=O)Nc2ccc(Br)c(C)c2)s1`, the Potency entry is “inactive”.
As for `COc1ccc(/C=C/c2noc(-c3ccccc3O)n2)cc1OC`, the Potency entry was “inactive”.
Next, `COCCNC(=O)Nc1ccc2nc(-c3ccco3)c(-c3ccco3)nc2c1`: 2.82 µM (active); `COc1cc2c(=O)c(S(=O)(=O)c3ccc(C(C)C)cc3)cn(Cc3ccccc3C)c2cc1OC`: “inactive”.
`CC(Oc1ccccc1)C(=O)NN1Cc2ccccc2C1=N` (stereo not drawn): the Potency result was “inactive”.
Consider `CCOC(=O)c1cc2c(=O)n3ccccc3nc2n(Cc2ccco2)c1=NC(=O)c1ccc(F)cc1`, for which the Potency entry is “inactive”.
Regarding `CCOc1ccc(CCNC(=O)CN(c2ccc(C)cc2)S(=O)(=O)N(C)C)cc1OCC`, the Potency entry was “inactive”.
With `COc1ccc(CC(=O)Nc2ccc(-c3nc4ccccc4s3)c(C)c2)cc1`, the Potency result was “inactive”.
Turning to `C=CCOC(=O)C1=C(C)NC(SCC(=O)OCC)=C(C#N)C1c1ccc(C)cc1` (stereo not drawn), the Potency is 17.8 µM (active).
Next, `CC(=O)c1cc(-c2ccccc2)[nH]c1N1CCCC1`: “inactive”; `Cc1cccc2c1-c1sc(C(=O)Nc3ccc(F)cc3F)cc1CO2`: “inactive”; `CCOC(=O)C1CCC(CN(Cc2ccc(OC)cc2)S(=O)(=O)c2ccc(F)c(C(=O)Nc3cc(C)ccc3C)c2)CC1` (stereo not drawn): “inactive”.
Consider `CCOC(=O)C1=C(c2ccccc2)NC(=O)NC1c1cc(OC)c(OC)cc1OC` (stereo not drawn), for which the Potency entry is “inactive”.
Next, `Cc1ccc(-c2nc(SCc3ccc(Br)cc3)n3[nH]c(=O)cc3n2)cc1`: 20 µM (active).
Take `COc1ccc(C2(Nc3cccc(F)c3)C(=O)c3ccccc3C2=O)cc1`: the Potency result was “inactive”.
Regarding `O=C(O)c1ccc2c(c1)C(=O)N(c1ccc(/C=C/C(=O)c3ccccc3)cc1)C2=O`, the Potency is 22.4 µM (active).
Turning to `CC(C)C1N=C2c3ccccc3N=C(SCC(=O)c3ccc(O)c(O)c3)N2C1=O` (stereo not drawn), the Potency was 2.24 µM (active).
Next, `Cc1oc2ccc(O)c(CN3CCOCC3)c2c1C(=O)Nc1cccc(Cl)c1C`: “inactive”; `COc1ccc(OC)c(NC(=O)/C=C/c2ccc(C)o2)c1`: “inactive”.
In the case of `COc1ccc(OCc2n[nH]c(=S)n2N)cc1`, the Potency result was “inactive”.
In the case of `CCOc1ccccc1C(=O)Nc1ccc2c(c1)N(C)C(=O)c1ccccc1S2`, the Potency entry was “inactive”.
As for `CCOc1cc(C2c3c(-c4ccc(Br)cc4)n[nH]c3C(=O)N2c2ccc(Cl)cc2)ccc1O` (stereo not drawn), the Potency result is “inactive”.
Next, `COc1ccc(N2C(=O)CC(Nc3ccc(F)cc3)C2=O)c([N+](=O)[O-])c1` (stereo not drawn): “inactive”; `Cc1cccc(N(C)C(=O)CS(=O)(=O)c2cccc3nsnc23)c1`: “inactive”.
Turning to `COc1cc(C(=O)NCCc2csc3nc(-c4ccccc4C)nn23)cc(OC)c1OC`, the Potency entry was “inactive”.
Consider `Cc1ccc(S(=O)(=O)N2CCOCC2)cc1NC(=O)c1ccncc1`, for which the Potency entry is “inactive”.
With `CCc1nnc(NC(=O)Cc2cccs2)s1`, the Potency is 35.5 µM (active).
As for `Cc1ccc(Cc2cnc(N)s2)o1`, the Potency was 79.4 µM (active).
With `CCOC(=O)c1c(C)[nH]c(C)c1S(=O)(=O)N(C)CC(=O)N1CCN(c2ccccc2)CC1`, the Potency entry was “inactive”.
In the case of `Cc1cccc(NC(=O)c2ccc(F)c(S(=O)(=O)N(C)C3CCCCC3)c2)c1`, the Potency entry was “inactive”.
Consider `Cc1ccc(NC(=O)c2oc3ccccc3c2C)c([N+](=O)[O-])c1`, for which the Potency entry was “inactive”.
Next, `COc1cccc2c1cc1c(=O)n(CC(=O)N3CCN(c4cccc(Cl)c4)CC3)nc(C)n12`: “inactive”; `CCOc1ccc(N(Cc2ccccc2)C(=O)c2nc(S(C)(=O)=O)ncc2Cl)cc1`: “inactive”.
Consider `Cc1cc(C(=O)OCC(=O)NCc2ccco2)c(C)n1-c1ccccc1`, for which the Potency was 14.1 µM (active).
Next, `CCOc1ccccc1CNCc1c(C(=O)O)c(C)n(Cc2ccc(C)cc2)c1C`: “inactive”.
With `Cc1cccc(N2CCN(c3ccc(C(N)=O)cc3[N+](=O)[O-])CC2)c1C`, the Potency entry was “inactive”.
`Cc1ccc(C(=O)Nc2cc3c(cc2N2CCCC2)n(C)c(=O)c(=O)n3C)cc1`: the Potency result is “inactive”.
Next, `CC(C)CN(CC(C)C)C(=O)CN1c2cccc3cccc(c23)S1(=O)=O`: “inactive”; `CCNC(=O)c1sccc1-n1cccc1`: “inactive”; `N#Cc1ccc(OCC(=O)Nc2nc(-c3ccccn3)cs2)cc1`: 22.4 µM (active).
Next, `Cc1cccc(-n2ncc(C(=O)N3CCc4ccccc4C3)c2C2CCN(C(=O)OC(C)(C)C)CC2)c1`: “inactive”; `O=C(O)c1cccc(N=NN2CCCCCC2)c1`: “inactive”.
Regarding `CC(=O)N1CCCc2cc(S(=O)(=O)N3CCC(C(=O)NCc4ccc(C)cc4)CC3)ccc21`, the Potency entry is “inactive”.
Next, `Cc1ccccc1NC(=O)c1c(NC(=O)c2ccccc2F)sc2c1CCC(C)C2` (stereo not drawn): “inactive”; `NC1CCN(O)C1=O` (stereo not drawn): “inactive”.
Regarding `Cn1c(=O)c2c(nc(Oc3ccc(C#N)cc3)n2Cc2ccc(Cl)cc2Cl)n(C)c1=O`, the Potency entry is “inactive”.
Next, `O=C(NCc1ccco1)c1sc2cccc(F)c2c1Cl`: “inactive”.
For the compound `CCN(C(=O)c1sc2cc(OC)ccc2c1Cl)c1ccccc1`, the Potency entry was “inactive”.
Next, `COc1ccc(S(=O)(=O)/N=C2\C=C(NS(=O)(=O)c3ccccc3)C(=O)c3ccccc32)cc1`: 22.4 µM (active).
